Experimental findings from PubChem BioAssay (EPA / NIEHS) are described below.

The target in experiment [1] is Oxysterols receptor LXR-beta (Homo sapiens) (UniProt P55055). Kind of experiment: ATG_LXRb_TRANS: Attagene TRANS-FACTORIAL HepG2 Assay for human Liver X Receptor beta (LXRb) (AID 2282981). As to conditions: HepG2 Attagene TRANS GAL4-LXRb reporter, mRNA. In a few lines: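 Readout: fluorescent reporter mRNA fragments resolved by capillary electrophoresis after RT-PCR. System: transiently transfected human HepG2, exogenous LXRb-Gal4 chimera driving GAL4-UAS reporter, 24 h dosing. Activity fitted upward against DMSO baseline.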

For experiment [2], the target named is Hepatocyte nuclear factor 4-alpha (Homo sapiens) (UniProt P41235). Put plainly: ATG_HNF4a_TRANS: Attagene TRANS-FACTORIAL HepG2 Assay for human Hepatocyte Nuclear Factor 4 alpha (HNF4a) (AID 2282982). As to conditions: HepG2 HNF4a transactivation reporter, mRNA readout. In a few lines: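 Transient MRTU transfection of HepG2, 24 h dosing. Readout: reporter mRNA via RT-PCR + capillary electrophoresis, fluorescence; activity fit upward relative to DMSO control.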

Experiment [3] is described as follows: ATG_M_32_TRANS: Attagene TRANS-FACTORIAL HepG2 Assay for M32 Transcription Factor (Internal Marker) (AID 2282984).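 Also: transcript level of a background control reporter unit measured by RT-PCR and capillary electrophoresis.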 The note with it: HepG2 Attagene TRANS M32 internal marker reporter. The essentials: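 Read-out: fluorescent reporter cDNA fragments resolved by capillary electrophoresis after RT-PCR of total RNA. Transfected HepG2 cells were exposed to chemical for 24 h. Activity scored in the positive direction relative to DMSO.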

In experiment [4] the target is Nuclear receptor subfamily 4 group A member 2 (Homo sapiens) (UniProt P43354). Kind of experiment: ATG_NURR1_TRANS: Attagene TRANS-FACTORIAL HepG2 Assay for human Nuclear Receptor Related Protein 1 (NURR1) (AID 2282985). As to conditions: HepG2 Attagene TRANS reporter, mRNA readout. In a few lines:
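Read-out: reporter mRNA induction by RT-PCR plus capillary electrophoresis with fluorescence detection, after 24 h dosing of transfected HepG2 cells. Exogenous NR-Gal4 chimera activity drives GAL4-UAS reporter; activity fitted upward versus DMSO.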

Experiment [5] has as its target Transcriptional activator Myb (Homo sapiens) (UniProt P10242). Put plainly: ATG_Myb_CIS: Attagene CIS-FACTORIAL HepG2 Assay for human Myeloblastosis (Myb) Proto-Oncogene Transcription Factor (AID 2282986; active = hit-call score of the fitted dose curve at least 0.9, where 1 is the maximum; inactive = score below 0.9). The note with it: HepG2 Attagene CIS-FACTORIAL Myb reporter transcription; actives raise or lower the signal. The essentials:
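In this HepG2 transient-transfection format, cis-regulated reporter mRNA is quantified 24 h post-dosing by RT-PCR with capillary electrophoresis, fitted bidirectionally to DMSO baseline.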

In experiment [6] the target is Nuclear respiratory factor 1 (Homo sapiens) (UniProt Q16656). Kind of experiment: ATG_NRF1_CIS: Attagene CIS-FACTORIAL HepG2 Assay for human Nuclear Respiratory Factor 1 (NRF1) Orphan Gene (AID 2282987; active = hit-call score of the fitted dose curve at least 0.9, where 1 is the maximum; inactive = score below 0.9). The note with it: HepG2 NRF1 cis-element reporter, Attagene multiplex; actives raise or lower the signal. In a few lines:
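Using DMSO as baseline, gain- or loss-of-signal was fitted for reporter mRNA levels in HepG2 cells transiently transfected with cis-regulated reporter units. Samples were taken 24 h after dosing and read by RT-PCR with capillary electrophoresis.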

Experiment [7] can be described thus: ATG_M_06_TRANS: Attagene TRANS-FACTORIAL HepG2 Assay for M06 Transcription Factor (Internal Marker) (AID 2282983).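 Also: reporter transcript level by RT-PCR then capillary electrophoresis fluorescence.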 The note with it: HepG2 Attagene TRANS M06 internal marker reporter. In a few lines: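 Multi-reporter-transfected HepG2, 24 h treatment; reporter transcripts quantified via RT-PCR, primer-extension labelling and CE. DMSO-normalized gain-of-signal fit.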

Results filed as inconclusive are left out. Calls of active or inactive are those of the source. The calls were made as follows, unless noted: active = hit-call score of the fitted dose curve at least 0.9, where 1 is the maximum; inconclusive = response in the unintended direction; inactive = score below 0.9.

Sequence of Oxysterols receptor LXR-beta (Homo sapiens) (P55055 whole entry, looked up, the tested form may be a part): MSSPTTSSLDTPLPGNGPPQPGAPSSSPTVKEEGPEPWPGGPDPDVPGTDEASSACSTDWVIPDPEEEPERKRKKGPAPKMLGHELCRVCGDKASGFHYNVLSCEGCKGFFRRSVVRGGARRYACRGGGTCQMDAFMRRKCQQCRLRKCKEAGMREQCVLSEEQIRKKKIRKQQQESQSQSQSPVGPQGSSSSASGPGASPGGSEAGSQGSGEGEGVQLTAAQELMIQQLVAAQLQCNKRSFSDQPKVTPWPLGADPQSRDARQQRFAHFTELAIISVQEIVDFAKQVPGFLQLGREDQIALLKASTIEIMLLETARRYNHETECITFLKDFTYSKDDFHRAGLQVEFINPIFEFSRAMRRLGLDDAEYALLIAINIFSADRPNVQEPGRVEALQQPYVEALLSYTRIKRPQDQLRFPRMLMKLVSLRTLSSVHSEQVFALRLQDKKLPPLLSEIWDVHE
Sequence of Nuclear respiratory factor 1 (Homo sapiens) (Q16656 whole entry, looked up): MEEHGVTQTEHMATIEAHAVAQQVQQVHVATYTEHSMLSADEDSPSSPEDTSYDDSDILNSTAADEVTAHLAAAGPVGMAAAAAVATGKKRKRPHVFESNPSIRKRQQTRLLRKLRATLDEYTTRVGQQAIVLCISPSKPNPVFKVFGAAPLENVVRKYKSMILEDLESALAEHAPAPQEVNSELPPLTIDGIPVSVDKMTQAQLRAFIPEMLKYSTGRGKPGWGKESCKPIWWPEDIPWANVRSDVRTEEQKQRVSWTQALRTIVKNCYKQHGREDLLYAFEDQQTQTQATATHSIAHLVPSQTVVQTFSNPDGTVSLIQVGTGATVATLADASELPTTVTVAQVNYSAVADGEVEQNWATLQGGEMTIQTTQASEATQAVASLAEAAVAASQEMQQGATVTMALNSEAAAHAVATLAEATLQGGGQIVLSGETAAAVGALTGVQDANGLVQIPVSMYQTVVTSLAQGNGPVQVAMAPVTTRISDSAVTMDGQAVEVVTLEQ
Sequence of Transcriptional activator Myb (Homo sapiens) (P10242 whole entry, looked up): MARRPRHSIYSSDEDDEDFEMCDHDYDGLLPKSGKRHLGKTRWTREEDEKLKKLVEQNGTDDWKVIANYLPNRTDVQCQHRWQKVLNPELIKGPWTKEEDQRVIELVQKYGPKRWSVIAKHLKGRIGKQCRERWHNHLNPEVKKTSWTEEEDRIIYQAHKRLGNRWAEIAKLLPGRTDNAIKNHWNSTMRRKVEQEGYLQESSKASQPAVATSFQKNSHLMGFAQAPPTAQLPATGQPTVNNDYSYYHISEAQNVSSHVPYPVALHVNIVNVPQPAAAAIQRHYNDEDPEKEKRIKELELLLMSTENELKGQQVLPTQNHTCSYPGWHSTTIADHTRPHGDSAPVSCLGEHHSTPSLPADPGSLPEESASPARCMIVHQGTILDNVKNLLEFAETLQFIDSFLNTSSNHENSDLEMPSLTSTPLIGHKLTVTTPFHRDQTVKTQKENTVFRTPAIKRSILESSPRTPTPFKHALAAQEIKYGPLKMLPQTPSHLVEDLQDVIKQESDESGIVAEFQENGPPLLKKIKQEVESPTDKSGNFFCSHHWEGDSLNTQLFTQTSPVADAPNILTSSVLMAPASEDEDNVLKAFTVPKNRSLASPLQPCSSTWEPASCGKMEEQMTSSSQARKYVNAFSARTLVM
Sequence of Nuclear receptor subfamily 4 group A member 2 (Homo sapiens) (P43354 whole entry, looked up, the tested form may be a part): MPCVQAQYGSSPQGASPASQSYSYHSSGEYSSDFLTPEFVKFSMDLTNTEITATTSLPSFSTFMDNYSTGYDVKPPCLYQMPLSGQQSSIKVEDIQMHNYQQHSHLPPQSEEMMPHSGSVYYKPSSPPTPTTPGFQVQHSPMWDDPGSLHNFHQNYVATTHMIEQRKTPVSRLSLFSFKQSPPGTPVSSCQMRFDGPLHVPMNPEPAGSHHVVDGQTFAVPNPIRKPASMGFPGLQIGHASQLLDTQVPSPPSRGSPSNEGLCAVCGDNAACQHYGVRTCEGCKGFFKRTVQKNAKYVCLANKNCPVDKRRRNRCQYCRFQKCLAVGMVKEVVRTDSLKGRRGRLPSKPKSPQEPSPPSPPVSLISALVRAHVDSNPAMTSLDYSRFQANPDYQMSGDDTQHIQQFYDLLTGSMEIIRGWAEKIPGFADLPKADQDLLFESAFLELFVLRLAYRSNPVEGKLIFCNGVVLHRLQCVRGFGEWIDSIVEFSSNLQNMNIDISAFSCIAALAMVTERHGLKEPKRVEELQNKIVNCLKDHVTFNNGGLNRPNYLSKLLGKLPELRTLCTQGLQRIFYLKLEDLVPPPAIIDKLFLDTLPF
Sequence of Hepatocyte nuclear factor 4-alpha (Homo sapiens) (P41235 whole entry, looked up): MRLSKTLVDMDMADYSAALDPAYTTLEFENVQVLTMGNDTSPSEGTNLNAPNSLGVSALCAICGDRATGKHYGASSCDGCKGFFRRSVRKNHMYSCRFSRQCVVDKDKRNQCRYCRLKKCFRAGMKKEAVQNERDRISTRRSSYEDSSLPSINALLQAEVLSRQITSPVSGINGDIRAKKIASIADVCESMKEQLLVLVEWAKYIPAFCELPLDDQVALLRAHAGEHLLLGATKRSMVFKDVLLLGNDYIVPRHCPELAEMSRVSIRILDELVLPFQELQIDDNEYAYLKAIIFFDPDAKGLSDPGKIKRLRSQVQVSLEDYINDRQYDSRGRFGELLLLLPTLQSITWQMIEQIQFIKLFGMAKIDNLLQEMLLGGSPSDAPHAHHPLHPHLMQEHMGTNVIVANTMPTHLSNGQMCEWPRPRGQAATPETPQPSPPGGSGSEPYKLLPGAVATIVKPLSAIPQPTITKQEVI

Take `[Cl][Bi]([Cl])([c]1ccccc1)([c]1ccccc1)[c]1ccccc1`: the compound was classed as inactive in experiment [1], in experiment [2], in experiment [3], in experiment [4], in experiment [5] and in experiment [6].

On to `C[C@]12C=CC(=O)C=C1CC[C@@H]1[C@@H]2[C@@H](O)C[C@@]2(C)[C@H]1CC[C@]2(O)C(=O)CO`, for which the result in experiment [1], in experiment [7], in experiment [4], in experiment [5] and in experiment [6] was inactive.

With `Cc1oncc1C(=O)Nc1ccc(C(F)(F)F)cc1`, the compound was called inactive in experiment [1], in experiment [2], in experiment [3], in experiment [4] and in experiment [5].

In the case of `Cc1cc(C)c(C)c(C)c1`, the outcome in experiment [1], in experiment [2], in experiment [3], in experiment [4], in experiment [5] and in experiment [6] was inactive.

`Cn1c([N+](=O)[O-])cnc1COC(N)=O`: the compound was classed as inactive in experiment [1], in experiment [4], in experiment [5] and in experiment [6].

For `Nc1ncn([C@@H]2O[C@H](CO)[C@@H](O)[C@H]2O)c(=O)n1`, the call in experiment [1], in experiment [3], in experiment [4], in experiment [5] and in experiment [6] was inactive.

For `CCOc1ccc(N)c([N+](=O)[O-])c1`, the result in experiment [1], in experiment [2], in experiment [7], in experiment [4], in experiment [5] and in experiment [6] was inactive.

On to `Cc1c(C)c([N+](=O)[O-])c(C(C)(C)C)c([N+](=O)[O-])c1C`, for which the compound was called inactive in experiment [1], in experiment [7], in experiment [3], in experiment [5] and in experiment [6]. In addition, in experiment [4], the AC50 is 9.67 µM (active).

For `CCCCC(CC)CCC(CC(C)C)OS(=O)(=O)O` (centres undefined), the compound was classed as inactive in experiment [1], in experiment [7], in experiment [3], in experiment [4], in experiment [5] and in experiment [6].

Turning to `Cc1cc(O)c(Cl)c(C)c1Cl`, the result in experiment [1], in experiment [2], in experiment [7], in experiment [5] and in experiment [6] was inactive.

As to `O=C(O)c1cc2ccccc2nc1C(=O)O`, the compound was called inactive in experiment [1], in experiment [2], in experiment [7], in experiment [4] and in experiment [6].

For the compound `CC(C)(C)C(=O)CCc1ccc(Cl)cc1`, the result in experiment [1], in experiment [7], in experiment [3], in experiment [4], in experiment [5] and in experiment [6] was inactive.

For the compound `CN(C)c1ccc(N=Nc2ccccc2C(=O)O)cc1`, the result in experiment [1], in experiment [3], in experiment [4] and in experiment [6] was inactive. Besides, in experiment [5], the half-maximal activity concentration (AC50) was 25.3 µM (active).

As to `O=C(O)c1ccccc1Nc1cccc(C(F)(F)F)c1`, the call in experiment [1], in experiment [7], in experiment [3], in experiment [5] and in experiment [6] was inactive.

In the case of `O=S(=O)(O)c1ccc2cc(O)c(S(=O)(=O)O)cc2c1`, the compound was called inactive in experiment [1], in experiment [3], in experiment [5] and in experiment [6].

As to `O=CN1CCCCC1`, the call in experiment [1], in experiment [3], in experiment [4], in experiment [5] and in experiment [6] was inactive.

Take `Cn1c(=O)[nH]c2ncn(C)c2c1=O`: the outcome in experiment [1], in experiment [2], in experiment [7], in experiment [3], in experiment [5] and in experiment [6] was inactive.

With `N#[N+]c1ccc2c(S(=O)(=O)[O-])cccc2c1O`, the compound was called inactive in experiment [1], in experiment [2], in experiment [3], in experiment [4], in experiment [5] and in experiment [6].

Regarding `CC[C@H]1OC(=O)[C@H](C)[C@@H](O[C@H]2C[C@@](C)(OC)[C@@H](O)[C@H](C)O2)[C@H](C)[C@@H](O[C@@H]2O[C@H](C)C[C@H](N(C)C)[C@H]2O)[C@](C)(O)C[C@@H](C)C(=NOCOCCOC)[C@H](C)[C@@H](O)[C@]1(C)O`, the outcome in experiment [1], in experiment [2], in experiment [4] and in experiment [6] was inactive.

As to `COc1c2ccoc2cc2oc(=O)ccc12`, the call in experiment [1], in experiment [2], in experiment [7] and in experiment [4] was inactive.

With `ON(Cc1ccccc1)Cc1ccccc1`, the outcome in experiment [1], in experiment [3], in experiment [5] and in experiment [6] was inactive.

With `OC1CCCC1`, the compound was called inactive in experiment [1], in experiment [7], in experiment [3], in experiment [4], in experiment [5] and in experiment [6].

`[Cl][Nd]([Cl])[Cl]`: the result in experiment [1], in experiment [2], in experiment [3], in experiment [4], in experiment [5] and in experiment [6] was inactive.

Take `Cc1cccc(OCCOc2cccc(C)c2)c1`: the compound was classed as inactive in experiment [1], in experiment [3], in experiment [5] and in experiment [6].

Take `COc1ccc(NC(C)=O)cc1N`: the call in experiment [1], in experiment [7], in experiment [4] and in experiment [5] was inactive.

As to `Cc1ccc(C(C)(C)C)cc1`, the outcome in experiment [1], in experiment [3], in experiment [4] and in experiment [6] was inactive.

`OCCN(CCO)c1ccccc1`: the result in experiment [1], in experiment [7], in experiment [4], in experiment [5] and in experiment [6] was inactive.

For `O=S1(=O)OC(c2ccc(O)cc2)(c2ccc(O)cc2)c2ccccc21`, the compound was called inactive in experiment [1], in experiment [2], in experiment [7], in experiment [4], in experiment [5] and in experiment [6].

Consider `CC(C)(c1cc(Br)c(OCCO)c(Br)c1)c1cc(Br)c(OCCO)c(Br)c1`, for which the call in experiment [1], in experiment [2], in experiment [3] and in experiment [5] was inactive. The figures for the half-maximal activity concentration (AC50) in experiment [4] and in experiment [6] were 21.5 µM (active) and 46.7 µM (active), respectively.

With `C[Si](C)(CCCN)O[Si](C)(C)CCCN`, the outcome in experiment [1], in experiment [7], in experiment [3] and in experiment [5] was inactive.

Turning to `COC(=O)c1c(C)cc(O)c(C)c1O`, the call in experiment [1], in experiment [7], in experiment [3], in experiment [5] and in experiment [6] was inactive.

Consider `O=c1c2ccccc2nnn1CCl`, for which the compound was classed as inactive in experiment [1], in experiment [2], in experiment [7], in experiment [3], in experiment [5] and in experiment [6].

As to `NC(=O)N=NC(N)=O`, the compound was classed as inactive in experiment [1], in experiment [2], in experiment [7], in experiment [4], in experiment [5] and in experiment [6].

As to `O=C(OCC1CCC2OC2C1)C1CCC2OC2C1` (centres undefined), the result in experiment [1], in experiment [7], in experiment [4] and in experiment [6] was inactive.

`Cc1cccc(C(=O)O)c1`: the compound was called inactive in experiment [1], in experiment [7], in experiment [3], in experiment [5] and in experiment [6].

In general, AC50 refers to the midpoint of the concentration-response curve, whichever way the signal moves.
